{"source": "paper PMC13494018", "binders": {"B1": {"name": "d1r8_design_ppi_139_dldesign_0_cycle1_af2pred (protein)", "chain": "AMSVGELMEVAKAEGAAVNAAAAALAAKDPAKAAALLDAYRAKVNAIIAEMSRTAIASGDFEAAAAAAAAKIKAAAKETLAALKAIA"}, "B2": {"name": "d1r7_design_ppi_941_dldesign_0_cycle0_af2pred (protein)", "chain": "AAAAAEAAEYLGKAVEYHKELEEAARRAIEKFGPEVEEEMEELLREAREALAKASQAAIAGDAEKTKEEMEKIKKIRERAKELLEK"}, "B3": {"name": "d1r8_design_ppi_150_dldesign_0_cycle1_af2pred (protein)", "chain": "SQAALVAAKGALALAKGIKAHVESNPNLPLEELEKLKEQLKTAEEMAKAAEKEAKKAGDKEVLEAAKKALEAIKEAKKALEEAIKKAK"}, "B4": {"name": "d1r7_design_ppi_873_dldesign_0_cycle1_af2pred (protein)", "chain": "SESIENQKKASEAMSEAIEAMAKAGFPISERNEVGKLGIEAMRLFQKSPEDPAALEEGKKKLAEVEKRLKEAKAA"}, "B5": {"name": "d1r8_design_ppi_233_dldesign_0_cycle0_af2pred (protein)", "chain": "DDLEEARELLEEARRLGEQALALVAQNPAARAEGGALMLELLKLQAEARRRAAEYEADPEKAEAAEAYREAAELASQLVRQISQAAV"}, "B6": {"name": "d1r7_design_ppi_677_dldesign_0_cycle0_af2pred (protein)", "chain": "VEEKIRGIEEAGRLGAEASPELAAEIEAFTKRAVEAARASGDEAVAGAALQAASLALIGAAWYAVDPEKGAAVLARARARLEALIA"}, "B7": {"name": "d1r7_design_ppi_719_dldesign_0_cycle1_af2pred (protein)", "chain": "SGAQAAVAAAQANLRQAKQLLEEGDYEGALGHIKLAKLAADAAKKQATAAGDQAAIDQATALQKEAEELEKEAKKALE"}, "B8": {"name": "d1r8_design_ppi_140_dldesign_0_cycle0_af2pred (protein)", "chain": "DVAAMKKEVEELKKKVEEVAKKAAESPEAQPYVNQAKGNAKSAELAAEGGDVALAKRFLKLAEEAMKKAEALI"}, "B9": {"name": "d1r7_design_ppi_493_dldesign_0_cycle0_af2pred (protein)", "chain": "SMLKEKEEAEKKRERVEKLIKEAEEAAKEAEKIDPVSGRGLRGMVEAARRLMEEGNLEAAEKLAQVALDAAAGLAAAA"}, "B10": {"name": "d1r8_design_ppi_218_dldesign_0_cycle1_af2pred (protein)", "chain": "PTPEELAAAYREVRELAERAVAGTPEEAKRYAERIAELVARAEERFGPGAGVLLRNVALAVARANPVAYEYVRAAL"}, "B11": {"name": "d1r7_design_ppi_855_dldesign_0_cycle1_af2pred (protein)", "chain": "SAAAAQARAVANTAAAAAKQGVPAEEVVALVEGAAKTLAGDPAALQAMIDTLAELAKASTPEAAATLNKAAEAVKKVLA"}, "B12": {"name": "d1r7_design_ppi_682_dldesign_0_cycle1_af2pred (protein)", "chain": "ATAEQIQQVKNYAKAAIQAVKNAAASDKAEALAVAKIFADALLKQGKLTTPEAAKEAEKAAKEILATAKALAA"}, "B13": {"name": "d1r7_design_ppi_855_dldesign_0_cycle0_af2pred (protein)", "chain": "SAAAAQARAVARMAAAAAESGVDAAEVLAVVTGAAQQLAADPAALQAMLDTLTALAAASTPEAAAVLAAAAAAVAAVLA"}, "B14": {"name": "d1r7_design_ppi_522_dldesign_0_cycle1_af2pred (protein)", "chain": "DPNEKARQLMNDAFQQATKLRAAGAANPATAAQDTAQGVQAVNEAKKKAAELASPEYAGKIEEMAKQLTSIISV"}, "B15": {"name": "d1r8_design_ppi_23_dldesign_0_cycle0_af2pred (protein)", "chain": "MEELAEEYIEEARRYAEEAERLAEQAGEAARPLARAARRALELAEENREDLELVKGQAEAARVFLEAARSRLEQLA"}, "B16": {"name": "d1r8_design_ppi_233_dldesign_0_cycle1_af2pred (protein)", "chain": "GALEEAKEKKKEAEEIGKQALALAAQNPASRAQAGALQVELLKLSAEARRKAEEYKADPETREAAKAYEEAAKLASQKIVEVSQALV"}, "B17": {"name": "d1r7_design_ppi_733_dldesign_0_cycle0_af2pred (protein)", "chain": "MEEALKALEEAEEAAREAGDEESAEILEKAREEVKAGTPSEGALTVARAAAEAVARARAAGNEDLADRVRALANRAIAALSRAAIA"}, "B18": {"name": "d1r7_design_ppi_719_dldesign_0_cycle0_af2pred (protein)", "chain": "SGAKAAIAAAKHNIKQAKKLLEEGDVEGALGHIKLAELATKAAEAEAKAAGDKEALKKAEELKKEVEELKKEAEKKKK"}, "B19": {"name": "d1r7_design_ppi_815_dldesign_0_cycle0_af2pred (protein)", "chain": "MEDLEELLRLIAEAQRALKTDAEEGIKLAEEAAKKAEELGLEKAAKLLKEAAKAAKTDAEEGIRLLNQAATQAAREYSEK"}, "B20": {"name": "d1r7_design_ppi_889_dldesign_0_cycle1_af2pred (protein)", "chain": "SEELDRAGAQTLAEIVGKQAKKVAKAAKELSKEKGGELTPLAEKAEEAAKKAIKLAEEGASAEEIYKAAQEAQDLRLKAKAALKAAKA"}, "B21": {"name": "d1r7_design_ppi_702_dldesign_0_cycle0_af2pred (protein)", "chain": "SAEKETNLANAKGYLALAKAYTKGATYYATKEGDLEKAKELYEKAKEASKLAIEAAAKAGPEAAAKAKAEADEIDKENEKALKEAE"}, "B22": {"name": "d1r7_design_ppi_869_dldesign_0_cycle0_af2pred (protein)", "chain": "GIGDELAKGEEYYRKSIELAKEGNKEEAKKYLEEAEAHYAAAAAAAEAQGNTALAAALRARAKARKEEAEKLIK"}, "B23": {"name": "d1r8_design_ppi_80_dldesign_0_cycle0_af2pred (protein)", "chain": "AAAEAAAALAAARAALAAVRETLARAERGEATREEAGAAINAGMRTIAALNAVAARIPAAKAEFDALAGEILDAIRALAAAVR"}, "B24": {"name": "d1r8_design_ppi_82_dldesign_0_cycle1_af2pred (protein)", "chain": "AAAAAKTAAKNVLKAVENFSKNAAAAGKASTPEEAARKLAEIEKFGEAGIAVAAADPEIAKKVKEVVDKAIAELKKAAA"}, "B25": {"name": "d1r7_design_ppi_640_dldesign_0_cycle1_af2pred (protein)", "chain": "AQQAVQQTQKVVDETKEVYERAKKEGSPEVAEKLKELLAQAQNNLQMAQAGGAEAAQLMYQNAKKIYEEAKKYAEEEIKKEKE"}, "B26": {"name": "d1r8_design_ppi_128_dldesign_0_cycle0_af2pred (protein)", "chain": "EEEVKKAKEEAEKAIEEARETERRYFAEAGRNPANALAYLQAGLEELEKIAKELERKGEEEGGEAGKVYKEAAREIKERRERIAAALS"}, "B27": {"name": "d1r8_design_ppi_87_dldesign_0_cycle1_af2pred (protein)", "chain": "NPLLEEARRAIEEAAKLVKTGTPEEAREALKRAAHELLRLAARSTDQAVAQKLITAAELVAKAAELVLTNPEEALKLVEEAL"}, "B28": {"name": "d1r7_design_ppi_562_dldesign_0_cycle1_af2pred (protein)", "chain": "SEKAEKLKKETLEKAEKAVKEAEASPDPKEGIKILSEAAREAARAAAESPEAGSAALALTVSAMEEFAAKARA"}, "B29": {"name": "d1r7_design_ppi_806_dldesign_0_cycle1_af2pred (protein)", "chain": "AKEEALRTLKSAAELAKVAADIAANVDPELAKKAKELAEKAKKLAEEAKKASEEEAKKLLEEGKKLLEEVRALTAEVARLAVAA"}, "B30": {"name": "d1r7_design_ppi_871_dldesign_0_cycle1_af2pred (protein)", "chain": "AAAAQTALRTAAAMYRSAAEMFEAGKTEDGLAAAKVAADVAANVPANKEFAAKTLKEITEAAKKDPAEAAKIAREAADYLDAQAAA"}, "B31": {"name": "d1r8_design_ppi_185_dldesign_0_cycle1_af2pred (protein)", "chain": "AAQAKALAAEADKLTEKARKLAKEGGDKEEVSKLLAEAAEKYAAAAEADPSTAFEYNARANLARFASQQNLEQAAKVAEAI"}, "B32": {"name": "d1r7_design_ppi_609_dldesign_0_cycle0_af2pred (protein)", "chain": "SELAEQALAAAESLIAEALRAAAEDPARAARLFASAKAVAEALKKIDPKLGEELLKKVEAAEAEAKAAIA"}, "B33": {"name": "d1r7_design_ppi_529_dldesign_0_cycle1_af2pred (protein)", "chain": "DELEKAIKEAEKYIEELKKTIKEGVKNPEEALKLAEEAEKEGEKAAALGIVGAGVGQLAKAAAQALRNKIAA"}, "B34": {"name": "d1r7_design_ppi_628_dldesign_0_cycle1_af2pred (protein)", "chain": "AEALLKEAEEVKARAAELAATGPEGIVEAAKLVAEMRRKGVENPEVRERVDALYREASAEIARQQRAWIAQQAAAR"}, "B35": {"name": "d1r7_design_ppi_937_dldesign_0_cycle1_af2pred (protein)", "chain": "GAAAEAAEREAKAALLKEVGAAAARMAPENPRLAAAGALGAARGLAALGYAEEGKAVLEETAAALPDPEEAARLRAAAAAL"}, "B36": {"name": "d1r7_design_ppi_941_dldesign_0_cycle1_af2pred (protein)", "chain": "AADRAAAAAALGAAVEAYSELVKLAKEAIEKHGPKVAPEMEKLIAEAQKALAAAAKAAIAGDAKAAKAAAEKIKKLKEEAKKLLEE"}, "B37": {"name": "d1r7_design_ppi_538_dldesign_0_cycle0_af2pred (protein)", "chain": "MEEVKKKAEEAKKEIEKLYEEALKYAKEGDIEKAAEYISKMREKGLEAAEEVPELAEEILAYTGRKALEALLELGKASL"}, "B38": {"name": "d1r7_design_ppi_733_dldesign_0_cycle1_af2pred (protein)", "chain": "VEEALKALEEAAKAAKEAGDEESAKILKEALEKVKAGTPAEGALTIAEKSAEAVKRALEKGNEELAEKILKLGQKAIAALSKAAIA"}}, "molecular_target": "CD276, Q5ZPR3", "sequence (Q5ZPR3 whole entry)": "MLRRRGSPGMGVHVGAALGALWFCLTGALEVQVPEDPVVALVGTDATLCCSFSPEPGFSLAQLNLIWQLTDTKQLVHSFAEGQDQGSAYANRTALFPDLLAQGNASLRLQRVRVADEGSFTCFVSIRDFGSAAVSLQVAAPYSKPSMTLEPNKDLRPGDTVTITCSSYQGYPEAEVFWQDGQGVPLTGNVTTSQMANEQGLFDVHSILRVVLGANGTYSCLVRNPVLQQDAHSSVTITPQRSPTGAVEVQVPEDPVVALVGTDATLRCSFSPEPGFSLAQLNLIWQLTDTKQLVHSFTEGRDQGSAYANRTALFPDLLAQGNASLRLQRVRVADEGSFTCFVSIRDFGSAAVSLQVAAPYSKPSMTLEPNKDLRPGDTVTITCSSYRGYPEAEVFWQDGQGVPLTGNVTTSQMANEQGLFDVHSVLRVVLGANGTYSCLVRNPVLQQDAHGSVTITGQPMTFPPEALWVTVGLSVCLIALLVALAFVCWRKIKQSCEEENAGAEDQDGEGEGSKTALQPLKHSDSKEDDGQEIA", "note": "Unmarked numbers belong to inactive results. The rule behind the calls is not given here.", "data": [{"binder": "B1", "values": [{"measurement": "binding in a display sort", "value": "not found"}]}, {"binder": "B2", "values": [{"measurement": "binding in a display sort", "value": "not found"}]}, {"binder": "B3", "values": [{"measurement": "binding in a display sort", "value": "not found"}]}, {"binder": "B4", "values": [{"measurement": "binding in a display sort", "value": "not found"}]}, {"binder": "B5", "values": [{"measurement": "binding in a display sort", "value": "not found"}]}, {"binder": "B6", "values": [{"measurement": "binding in a display sort", "value": "not found"}]}, {"binder": "B7", "values": [{"measurement": "binding in a display sort", "value": "not found"}]}, {"binder": "B8", "values": [{"measurement": "binding in a display sort", "value": "not found"}]}, {"binder": "B9", "values": [{"measurement": "binding in a display sort", "value": "not found"}]}, {"binder": "B10", "values": [{"measurement": "binding in a display sort", "value": "not found"}]}, {"binder": "B11", "values": [{"measurement": "binding in a display sort", "value": "not found"}]}, {"binder": "B12", "values": [{"measurement": "binding in a display sort", "value": "not found"}]}, {"binder": "B13", "values": [{"measurement": "binding in a display sort", "value": "not found"}]}, {"binder": "B14", "values": [{"measurement": "binding in a display sort", "value": "not found"}]}, {"binder": "B15", "values": [{"measurement": "binding in a display sort", "value": "not found"}]}, {"binder": "B16", "values": [{"measurement": "binding in a display sort", "value": "not found"}]}, {"binder": "B17", "values": [{"measurement": "binding in a display sort", "value": "not found"}]}, {"binder": "B18", "values": [{"measurement": "binding in a display sort", "value": "not found"}]}, {"binder": "B19", "values": [{"measurement": "binding in a display sort", "value": "not found"}]}, {"binder": "B20", "values": [{"measurement": "binding in a display sort", "value": "not found"}]}, {"binder": "B21", "values": [{"measurement": "binding in a display sort", "value": "not found"}]}, {"binder": "B22", "values": [{"measurement": "binding in a display sort", "value": "not found"}]}, {"binder": "B23", "values": [{"measurement": "binding in a display sort", "value": "not found"}]}, {"binder": "B24", "values": [{"measurement": "binding in a display sort", "value": "not found"}]}, {"binder": "B25", "values": [{"measurement": "binding in a display sort", "value": "not found"}]}, {"binder": "B26", "values": [{"measurement": "binding in a display sort", "value": "not found"}]}, {"binder": "B27", "values": [{"measurement": "binding in a display sort", "value": "not found"}]}, {"binder": "B28", "values": [{"measurement": "binding in a display sort", "value": "not found"}]}, {"binder": "B29", "values": [{"measurement": "binding in a display sort", "value": "not found"}]}, {"binder": "B30", "values": [{"measurement": "binding in a display sort", "value": "not found"}]}, {"binder": "B31", "values": [{"measurement": "binding in a display sort", "value": "not found"}]}, {"binder": "B32", "values": [{"measurement": "binding in a display sort", "value": "not found"}]}, {"binder": "B33", "values": [{"measurement": "binding in a display sort", "value": "not found"}]}, {"binder": "B34", "values": [{"measurement": "binding in a display sort", "value": "not found"}]}, {"binder": "B35", "values": [{"measurement": "binding in a display sort", "value": "binds (active)"}]}, {"binder": "B36", "values": [{"measurement": "binding in a display sort", "value": "not found"}]}, {"binder": "B37", "values": [{"measurement": "binding in a display sort", "value": "not found"}]}, {"binder": "B38", "values": [{"measurement": "binding in a display sort", "value": "not found"}]}]}
